A selection: hits, their analogues and other compounds. The true share with any hit is near 18%.
RORg inh – ROR gamma (mouse) transcription inhibition | P51450 | Drosophila S2 Gal4-RORgamma UAS-luciferase reporter, 20 h | Potency, µM (top dose mostly 53.6 µM), actives largely listed as inhibitors | 310,000 tested, 5.4% active; note: nearly all actives have a fitted effect of over 60% in size
Target sequence (P51450 whole entry, looked up, the tested form may be a part): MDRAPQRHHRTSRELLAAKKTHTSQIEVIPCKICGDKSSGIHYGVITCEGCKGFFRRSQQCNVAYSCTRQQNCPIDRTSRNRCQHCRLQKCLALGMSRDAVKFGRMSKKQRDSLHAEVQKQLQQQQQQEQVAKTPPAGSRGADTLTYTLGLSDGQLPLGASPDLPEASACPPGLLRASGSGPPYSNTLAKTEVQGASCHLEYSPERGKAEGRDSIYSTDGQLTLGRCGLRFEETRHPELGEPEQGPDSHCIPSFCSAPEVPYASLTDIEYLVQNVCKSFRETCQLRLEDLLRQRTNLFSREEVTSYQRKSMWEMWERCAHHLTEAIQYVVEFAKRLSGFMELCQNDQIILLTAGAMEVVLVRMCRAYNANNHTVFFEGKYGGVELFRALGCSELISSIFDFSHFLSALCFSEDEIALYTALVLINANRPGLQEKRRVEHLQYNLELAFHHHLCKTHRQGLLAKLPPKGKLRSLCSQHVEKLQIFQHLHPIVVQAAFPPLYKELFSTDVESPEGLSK
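A Gal4/UAS one-hybrid system in insect cells: metallothionein-promoter Gal4–ROR gamma fusion plus Photinus luciferase reporter. Copper sulfate 700 uM final, 20 hr ambient incubation, luminescent detection after 10 min with reagent.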
Gal4-VP16 FLuc – inhibits Gal4-VP16 luciferase reporter, ROR gamma counter-screen. Drosophila S2 Gal4-VP16 UAS-luciferase, luminescence, 20 h. Potency, µM (titrated, usually from 53.6 µM), hits mostly inhibitors. 310,000 tested, 3.5% active. AID 2546;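 note: Gal4-VP16 expression switched on by copper sulfate through the metallothionein promoter; nearly all actives have a fitted effect of over 50% in size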
IL1B secr inh – inhibitors of inflammasome signaling (IL-1 beta secretion). THP-1 LPS/ATP IL-1B secretion, AlphaLISA, 16 h; active compounds read low. activity change, % at 57.5 µM. 360,000 tested, 4.7% active. AID 743279; in the data active = activity change below about -50%; inconclusive = mostly about -30% to -49%
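THP-1 cells pretreated 1 hr with compounds (up to 57.5 uM final), then stimulated with LPS (250 ng/mL final) plus ATP (1.25 mM final); secreted IL-1B measured by AlphaLISA after 16 hr, decreased signal indicating inhibition.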
TDP1 cell CPT – DT40-hTDP1 cell growth loss with CPT; chicken DT40 Tdp1-/-;hTDP1 cells + 20 nM CPT, ATP luminescence, 48 h; Potency, µM (titrated, usually from 46.2 µM), actives largely listed as inhibitors; 420,000 tested, 12% active; AID 686979; note: nearly all actives have a fitted effect of over 55% in size
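Chicken DT40 Tdp1-/- cells stably complemented with human TDP1 were seeded at 400 cells/well in medium containing 20 nM camptothecin, exposed to pin-transferred compounds, and grown at 37 °C for at least 48 hr. Viability was read as ATP luminescence.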
DT40 TDP1 no CPT – qHTS for Inhibitors of human tyrosyl-DNA phosphodiesterase 1 (TDP1): qHTS in cells in absence of CPT; DT40 Tdp1-/- hTDP1 cells, no CPT, ATP luminescence, 48 h; Potency, µM (series often up to 46.2 µM), actives largely listed as inhibitors; 420,000 tested, 15% active; AID 686978, 2013; note: nearly all actives have a fitted effect of over 55% in size
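DT40 Tdp1-/-;hTDP1 cells, no CPT (DMSO vehicle only), 400 cells/well; compounds pin-transferred; ≥48 hr, 37 °C; CellTiter-Glo 30 min RT dark, luminescence read.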
LDHA block – inhibitors of human lactate dehydrogenase A | P00338 | purified LDHA, NADH/diaphorase-resazurin fluorescence; active compounds read low | activity change, % (values are at about 110 or 230 µM) | 480,000 tested, 0.15% active | AID 1347041; in the data active = activity change below about -30%; inconclusive = mostly about -25% to -30%
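Remaining NADH was detected by diaphorase (0.133 mg/mL) converting 37 µM resazurin to fluorescent resorufin, read at 0 and 20 minutes. The preceding 5-minute room-temperature reaction used 2 nM LDHA, 0.2 mM sodium pyruvate and 0.06 mM NADH at pH 7.4.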
Numbers stand for hits; i = inactive; ? = inconclusive; nt = no result given; ! = a repeat was not active; [ ] = remark or other dose. Unless noted, calls come from the whole dose curve; as a rule, active = well fitted curve in the direction sought with a large enough effect; inconclusive = small, poorly fitted or top-dose-only effect, or another doubt; inactive = no such curve, though single readings can be large; an effect the other way counts as inactive or inconclusive.

SMILES	RORg inh	Gal4-VP16 FLuc	IL1B secr inh	TDP1 cell CPT	DT40 TDP1 no CPT	LDHA block
CC(=O)c1ccc(OC2(C)CCN(Cc3cc4ccccc4[nH]3)C2)cc1 (stereo not given)	nt	nt	i	4.11µM	8.2µM	i
CCc1cccc(NS(=O)(=O)c2ccc3c(c2)N(CC(=O)OC)C(=O)CS3)c1	nt	nt	nt	18µM	?	i
COc1ccccc1NC1=C(Cl)C(=O)N(C2CCCCC2)C1=O	i	i	i	18.4µM	25.9µM	i
O=S(=O)(NCCCn1ccc2ccccc21)c1cccc(F)c1	nt	nt	nt	nt	nt	i
Cc1ccc(S(=O)(=O)N2CCCCC2)cc1NC(=O)CCc1nc2ccccc2c(=O)[nH]1	nt	nt	i	?	?	i
CC(C)=C1SC(N2CCN(Cc3ccccc3)CC2)=NC1=O	?	i	i	i	i	i
COC(=O)c1ccc(NC(=S)N2CCN(Cc3ccc(Cl)cc3)CC2)cc1	?	i	i	?	16.4µM	i
C=Cn1cc[n+](CC(=O)c2ccc(OC)cc2)c1	i	i	i	?	20.6µM	i
COc1cc(C(C[N+](=O)[O-])c2c(C)cc3ccccn23)ccc1O (stereo not given)	16µM	?	-97	8.2µM	13µM	i
CC(OC(=O)c1cccnc1Cl)C(=O)Nc1ccc2c(c1)OCO2 (stereo not given)	nt	nt	i	?	21µM	i
CN(CC(=O)Nc1c(Cl)cccc1Cl)C(=O)c1cccc(-n2cccc2)c1	nt	nt	i	16µM	i	-37!
COc1cccc(NC(=O)c2nc(SC)ncc2Cl)c1	i	i	i	?	?	i
CCCCn1c(=O)[nH]c(=O)c2c1ncn2CCC(C)C	nt	nt	nt	nt	nt	i
COc1ccc(C)cc1Nc1nc2ccccc2nc1NS(=O)(=O)c1cccc2nsnc12	nt	nt	nt	nt	nt	i
O=C(CN1CCCC1c1ccccc1)Nc1cccc(F)c1 (stereo not given)	nt	nt	nt	nt	nt	i
Cc1ccc(-n2c(C)c3c(C)nnc(C)c3c2C)cc1C	?	i	?	15µM	15µM	i
CCn1ccnc1CN1CCc2c([nH]c3ccccc23)C1C1CCCCC1 (stereo not given)	13µM	?	i	?	26µM	i
O=C(Nc1ccc2nc(-c3ccccc3)[nH]c2c1)c1ccco1	?	i[0.365 µM]	i	?	20.6µM	i
COc1cc(-c2nc(-c3cccc(C)c3)no2)cc(OC)c1OC	i	i	i	18µM	23µM	i
O=C(C#Cc1ccccc1)Nc1ccccc1F	?	?	-93	21µM	18µM	i
COCCn1c(SCC(=O)N2CCCc3ccccc32)nc2ccccc2c1=O	i	i	?	?	16µM	i
C=CCC[C@H](Cc1ccc(F)cc1)C(=O)OC[C@H](Cc1c[nH]c2ccccc12)NC(=O)[C@H](CC=C)CC(=O)N[C@H](CO)Cc1ccccc1	nt	nt	i	?	?	i
COCCN(Cc1cc2cc(C)ccc2[nH]c1=O)C(=O)c1cccnc1	nt	nt	nt	nt	nt	i
COc1ccc(N2c3ccccc3CN(Cc3ccccc3)[C@@H](C)[C@H]2Cc2c(C)cccc2C)cc1	nt	nt	i	18.4µM	16.4µM	i
CCc1ccc2c(c1)NC(c1ccc(C)cc1)=NC(c1cccs1)=N2	nt	nt	nt	?	26µM	i
SMILES	RORg inh	Gal4-VP16 FLuc	IL1B secr inh	TDP1 cell CPT	DT40 TDP1 no CPT	LDHA block
CCn1c(SCC(=O)Nc2nc3ccc(C)cc3s2)nc2c(c1=O)SC(C)C2 (stereo not given)	i	i	-83.3	16.4µM	10.3µM	i
CCOc1ccc(Nc2nc(C)c(NC(=O)c3cccc(OC)c3)c(Nc3ccc(OCC)cc3)n2)cc1	nt	nt	nt	1.46µM	2.31µM	i
COc1ccc(NC(=O)NCc2ccccn2)cc1	i	i	i	i	i	i
CC(C)c1ccc(-n2ccc3nc(N4CCOCC4)ncc3c2=O)cc1	nt	nt	nt	nt	nt	i
CCOc1ccccc1C(=O)Nc1cccc(-c2ccc3nncn3n2)c1	i	i[10 µM]	i	23.1µM	23.1µM	i
CS(=O)(=O)/C(C#N)=C\c1cnc(S(=O)(=O)c2ccccc2)s1	10µM	7.9µM	nt	nt	nt	nt
O=[N+]([O-])c1ccc(CN2CCN(c3ccc([N+](=O)[O-])cc3)CC2)cc1	i	i	-54	?	18µM	i
O=C(NCc1ccc(Cl)cc1)NCC1(c2ccccc2)CC1	nt	nt	nt	nt	nt	i
CC(C)(C)OC(=O)N1CCN(C(C(=O)O)c2c[nH]c3ccc(Cl)cc23)CC1 (stereo not given)	nt	nt	nt	nt	nt	i
Cc1ccc(S(=O)(=O)N(C)CCCC(=O)Nc2ccncc2)cc1	i	?	i	10µM	13µM	i
CCNc1c([N+](=O)[O-])c(=O)n(CC)c2ccccc12	i	i	i	i	i	i
CCOc1ccc(NC(=S)NC(C)CCc2ccccc2)cc1 (stereo not given)	2.51µM	7.08µM	i	i	i	i
O=C(Nc1ccc(Br)cc1F)Nc1c(NC2CCCC2)c2ccccc2oc1=O	nt	nt	nt	nt	nt	i
COCCNc1nc(NCCOc2ccccc2Cl)c2sc(-c3ccccc3)cc2n1	nt	nt	-60	9.2µM	13µM	i
CC(=C/c1ccccc1)/C=N/NC(=O)c1ccc2nc[nH]c2c1	i	i	i	i	?	i
CCCc1nc([N+](=O)[O-])c(S(=O)(=O)c2ccccc2)n1CC(C)C	?	?	-100.1	16.4µM	3.26µM	i
COC(=O)c1ccccc1NC(=O)NC(=O)C(F)(F)F	nt	nt	nt	nt	nt	i
COc1ccc(C(=O)Nc2ccnn2Cc2cccs2)cc1S(=O)(=O)N1CCCCCC1	nt	nt	nt	nt	nt	i
CCn1cc(C(=O)NCCCO)c(=O)c2cc(F)c(N3CCN(C)CC3)cc21	i	i	i	i	i	i
COc1ccccc1N1CCN(CCCn2c(=S)[nH]c3ccccc3c2=O)CC1	12.6µM	?	i	13µM	9.2µM	i
O=C(NCc1cccc(Cl)c1)C1Cc2c(-c3cccc(F)c3)ccnc2O1 (stereo not given)	nt	nt	i	20.6µM	25.9µM	i
COC(=O)CC1COc2ccccc2N1S(=O)(=O)c1ccc(Br)cc1 (stereo not given)	i	i	i	?	?	i
Cc1cccc(C)c1NC(=O)CN1CCC(Cc2ccccc2)CC1	nt	nt	i	21µM	13µM	i
COc1ccc(NC(=O)N2CCc3c(sc4c3CCCC4)C2c2ccc(F)cc2)cc1 (stereo not given)	nt	nt	nt	?	21µM	i
CC(=O)NNC(=S)Nc1ccc(Br)cc1	nt	nt	nt	nt	nt	i
SMILES	RORg inh	Gal4-VP16 FLuc	IL1B secr inh	TDP1 cell CPT	DT40 TDP1 no CPT	LDHA block
O=C(Cn1cc(SCc2ccc(C(F)(F)F)cc2)c2ccccc21)N1CCCCC1	nt	nt	nt	?	23µM	i
COc1ccc(NC(=O)c2cc(-c3cc(F)ccc3OC)n[nH]2)cc1OC	nt	nt	i	21µM	23µM	i
Cc1cc(C(=O)CN(C)Cc2ccc3c(c2)OCO3)c(C)n1C(C)C	nt	nt	nt	nt	nt	i
O=C1OC[C@@H]2CCCN2C(=O)[C@@H](CC(=O)N(CCO)Cc2ccccc2)C/C=C\C[C@@H]1Cc1ccc(F)cc1	nt	nt	?	23µM	?	i
COc1ccc(Br)cc1CN1CCCCCCC1	i	i	i	i	i	-30
CCCCNc1ncnc2c1cnn2-c1ccc(Cl)cc1	i	i	i	3.7µM	4.6µM	i

Screens deposited in PubChem by National Center for Advancing Translational Sciences (NCATS).
